{"source": "the supplement of paper PMC9794691", "tested_on": "PC9", "assay": "area under confluence curve of osimertinib + compound combination regimen (DTP regrowth); compare to osimertinib-only DTP control AUC of the same experiment (AUC (confluence x time, arbitrary))", "protocol": "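compare to osimertinib-only DTP control AUC of the same experiment; Long-term drug-tolerant persister (DTP) screen in EGFR-mutant NSCLC cell lines in 48-well plates. The test compound was given at one fixed dose with osimertinib, either upfront (from day 0 to the DTP stage at 10-21 days, then drug-free medium) or sequentially (osimertinib alone to the DTP stage, then the test compound). IncuCyte confluence was tracked until osimertinib-only controls regrew, and AUC was computed in Prism. AUC scale depends on experiment duration, so each row carries the same-experiment osimertinib-only DTP and DMSO control AUCs; combination activity = control minus combo AUC. Osimertinib dose not stated.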", "key": {"[1]": {"conditions": "test compound dose 10 nM, dosing schedule: sequential, osimertinib-only DTP control AUC in same experiment: 14708, DMSO control AUC in same experiment: 21341"}, "[2]": {"conditions": "test compound dose 10 nM, dosing schedule: upfront, osimertinib-only DTP control AUC in same experiment: 21313, DMSO control AUC in same experiment: 21341"}}, "note": "± gives the standard deviation of the averaged measurements.", "data": [{"compound": "Cn1cc(CNCC2CCN(c3ncc(C(=O)NO)cn3)CC2)c2ccccc21", "note": "[Quisinostat] + C=CC(=O)Nc1cc(Nc2nccc(-c3cn(C)c4ccccc34)n2)c(OC)cc1N(C)CCN(C)C [osimertinib]", "values": [{"measurement": "area under confluence curve", "setting": "test compound dose 10 nM, dosing schedule: sequential, osimertinib-only DTP control AUC in same experiment: 10175, DMSO control AUC in same experiment: 27958", "value": 2060}, {"measurement": "area under confluence curve", "setting": "test compound dose 10 nM, dosing schedule: sequential, osimertinib-only DTP control AUC in same experiment: 13992, DMSO control AUC in same experiment: 30002", "value": 4770}, {"measurement": "area under confluence curve", "setting": "[1]", "value": 2700}, {"measurement": "area under confluence curve", "setting": "test compound dose 10 nM, dosing schedule: upfront, osimertinib-only DTP control AUC in same experiment: 16134, DMSO control AUC in same experiment: 27958", "value": 1380}, {"measurement": "area under confluence curve", "setting": "[2]", "value": 6010}, {"measurement": "area under confluence curve", "setting": "test compound dose 10 nM, dosing schedule: upfront, osimertinib-only DTP control AUC in same experiment: 22377, DMSO control AUC in same experiment: 30002", "value": 4720}]}, {"compound": "CC(=O)Nc1cccc(-n2c(=O)n(C3CC3)c(=O)c3c(Nc4ccc(I)cc4F)n(C)c(=O)c(C)c32)c1", "note": "[Trametinib] + C=CC(=O)Nc1cc(Nc2nccc(-c3cn(C)c4ccccc34)n2)c(OC)cc1N(C)CCN(C)C [osimertinib]", "values": [{"measurement": "area under confluence curve", "setting": "test compound dose 10 nM, dosing schedule: sequential, osimertinib-only DTP control AUC in same experiment: 14554, DMSO control AUC in same experiment: 49189", "value": 10400}, {"measurement": "area under confluence curve", "setting": "[1]", "value": 3390}, {"measurement": "area under confluence curve", "setting": "[2]", "value": 6970}, {"measurement": "area under confluence curve", "setting": "test compound dose 10 nM, dosing schedule: upfront, osimertinib-only DTP control AUC in same experiment: 24473, DMSO control AUC in same experiment: 49189", "value": 9410}]}, {"compound": "C[C@@]1(C(=O)Nc2ccc(F)nc2)CCCN1c1nc(Nc2cc(C3CC3)n[nH]2)c2cccn2n1", "note": "+ C=CC(=O)Nc1cc(Nc2nccc(-c3cn(C)c4ccccc34)n2)c(OC)cc1N(C)CCN(C)C [osimertinib]", "values": [{"measurement": "area under confluence curve", "setting": "test compound dose 100 nM, dosing schedule: sequential, osimertinib-only DTP control AUC in same experiment: 1963, DMSO control AUC in same experiment: 30580", "value": "219 ± 17"}, {"measurement": "area under confluence curve", "setting": "test compound dose 100 nM, dosing schedule: sequential, osimertinib-only DTP control AUC in same experiment: 12502, DMSO control AUC in same experiment: 49143", "value": 7400}, {"measurement": "area under confluence curve", "setting": "test compound dose 100 nM, dosing schedule: sequential, osimertinib-only DTP control AUC in same experiment: 14708, DMSO control AUC in same experiment: 21341", "value": 3460}, {"measurement": "area under confluence curve", "setting": "test compound dose 100 nM, dosing schedule: upfront, osimertinib-only DTP control AUC in same experiment: 8618, DMSO control AUC in same experiment: 30580", "value": "4520 ± 430"}, {"measurement": "area under confluence curve", "setting": "test compound dose 100 nM, dosing schedule: upfront, osimertinib-only DTP control AUC in same experiment: 21313, DMSO control AUC in same experiment: 21341", "value": 7730}, {"measurement": "area under confluence curve", "setting": "test compound dose 100 nM, dosing schedule: upfront, osimertinib-only DTP control AUC in same experiment: 28310, DMSO control AUC in same experiment: 49143", "value": 13100}]}, {"compound": "CCN1CCN(Cc2ccc(Nc3ncc(F)c(-c4cc(F)c5nc(C)n(C(C)C)c5c4)n3)nc2)CC1", "note": "[Abemaciclib] + C=CC(=O)Nc1cc(Nc2nccc(-c3cn(C)c4ccccc34)n2)c(OC)cc1N(C)CCN(C)C [osimertinib]", "values": [{"measurement": "area under confluence curve", "setting": "test compound dose 100 nM, dosing schedule: sequential, osimertinib-only DTP control AUC in same experiment: 10725, DMSO control AUC in same experiment: 30578", "value": 2310}, {"measurement": "area under confluence curve", "setting": "test compound dose 100 nM, dosing schedule: sequential, osimertinib-only DTP control AUC in same experiment: 15163, DMSO control AUC in same experiment: 28684", "value": 7750}, {"measurement": "area under confluence curve", "setting": "test compound dose 100 nM, dosing schedule: sequential, osimertinib-only DTP control AUC in same experiment: 23366, DMSO control AUC in same experiment: 88996", "value": 7100}, {"measurement": "area under confluence curve", "setting": "test compound dose 100 nM, dosing schedule: upfront, osimertinib-only DTP control AUC in same experiment: 10245, DMSO control AUC in same experiment: 30578", "value": 6070}, {"measurement": "area under confluence curve", "setting": "test compound dose 100 nM, dosing schedule: upfront, osimertinib-only DTP control AUC in same experiment: 21337, DMSO control AUC in same experiment: 28684", "value": 15800}, {"measurement": "area under confluence curve", "setting": "test compound dose 100 nM, dosing schedule: upfront, osimertinib-only DTP control AUC in same experiment: 29852, DMSO control AUC in same experiment: 88996", "value": 6410}]}, {"compound": "COC[C@H]1Cn2cc(-c3nc(Nc4ccnn4C)ncc3C)nc2C(=O)N1Cc1ccc(F)c(F)c1", "note": "+ C=CC(=O)Nc1cc(Nc2nccc(-c3cn(C)c4ccccc34)n2)c(OC)cc1N(C)CCN(C)C [osimertinib]", "values": [{"measurement": "area under confluence curve", "setting": "test compound dose 100 nM, dosing schedule: sequential, osimertinib-only DTP control AUC in same experiment: 11414, DMSO control AUC in same experiment: 31219", "value": 6430}, {"measurement": "area under confluence curve", "setting": "test compound dose 100 nM, dosing schedule: sequential, osimertinib-only DTP control AUC in same experiment: 14554, DMSO control AUC in same experiment: 49189", "value": 2470}, {"measurement": "area under confluence curve", "setting": "test compound dose 100 nM, dosing schedule: upfront, osimertinib-only DTP control AUC in same experiment: 18848, DMSO control AUC in same experiment: 31219", "value": 2020}, {"measurement": "area under confluence curve", "setting": "test compound dose 100 nM, dosing schedule: upfront, osimertinib-only DTP control AUC in same experiment: 24473, DMSO control AUC in same experiment: 49189", "value": 2580}]}, {"compound": "CNC(=O)c1cccc(-c2ccc3c(N4CCOC[C@@H]4C)nc(N4CCOC[C@@H]4C)nc3n2)c1", "note": "+ C=CC(=O)Nc1cc(Nc2nccc(-c3cn(C)c4ccccc34)n2)c(OC)cc1N(C)CCN(C)C [osimertinib]", "values": [{"measurement": "area under confluence curve", "setting": "test compound dose 100 nM, dosing schedule: sequential, osimertinib-only DTP control AUC in same experiment: 13052, DMSO control AUC in same experiment: 28334", "value": 6580}, {"measurement": "area under confluence curve", "setting": "test compound dose 100 nM, dosing schedule: upfront, osimertinib-only DTP control AUC in same experiment: 17920, DMSO control AUC in same experiment: 28334", "value": 14800}]}, {"compound": "COc1ccc(CCc2nc3cc(-c4c(C)noc4C)ccc3n2C[C@H](C)N2CCOCC2)cc1Cl", "note": "+ C=CC(=O)Nc1cc(Nc2nccc(-c3cn(C)c4ccccc34)n2)c(OC)cc1N(C)CCN(C)C [osimertinib]", "values": [{"measurement": "area under confluence curve", "setting": "test compound dose 1000 nM, dosing schedule: sequential, osimertinib-only DTP control AUC in same experiment: 4730, DMSO control AUC in same experiment: 72888", "value": 6290}, {"measurement": "area under confluence curve", "setting": "test compound dose 1000 nM, dosing schedule: sequential, osimertinib-only DTP control AUC in same experiment: 9508, DMSO control AUC in same experiment: 26668", "value": 9310}, {"measurement": "area under confluence curve", "setting": "test compound dose 1000 nM, dosing schedule: sequential, osimertinib-only DTP control AUC in same experiment: 12065, DMSO control AUC in same experiment: 48219", "value": 13500}, {"measurement": "area under confluence curve", "setting": "test compound dose 1000 nM, dosing schedule: upfront, osimertinib-only DTP control AUC in same experiment: 8775, DMSO control AUC in same experiment: 72888", "value": 20400}, {"measurement": "area under confluence curve", "setting": "test compound dose 1000 nM, dosing schedule: upfront, osimertinib-only DTP control AUC in same experiment: 11298, DMSO control AUC in same experiment: 26668", "value": 10700}, {"measurement": "area under confluence curve", "setting": "test compound dose 1000 nM, dosing schedule: upfront, osimertinib-only DTP control AUC in same experiment: 22645, DMSO control AUC in same experiment: 48219", "value": 37300}]}, {"compound": "C[C@@H](c1ccc2nccn2c1)n1nnc2ncc(-c3cnn(C)c3)nc21", "note": "[Savolitinib] + C=CC(=O)Nc1cc(Nc2nccc(-c3cn(C)c4ccccc34)n2)c(OC)cc1N(C)CCN(C)C [osimertinib]", "values": [{"measurement": "area under confluence curve", "setting": "test compound dose 1000 nM, dosing schedule: sequential, osimertinib-only DTP control AUC in same experiment: 12535, DMSO control AUC in same experiment: 43316", "value": 7800}, {"measurement": "area under confluence curve", "setting": "test compound dose 1000 nM, dosing schedule: upfront, osimertinib-only DTP control AUC in same experiment: 15354, DMSO control AUC in same experiment: 43316", "value": 11900}]}, {"compound": "Cc1cc(Nc2ncnc3ccc(NC4=NC(C)(C)CO4)cc23)ccc1Oc1ccn2ncnc2c1", "note": "[Tucatinib] + C=CC(=O)Nc1cc(Nc2nccc(-c3cn(C)c4ccccc34)n2)c(OC)cc1N(C)CCN(C)C [osimertinib]", "values": [{"measurement": "area under confluence curve", "setting": "test compound dose 1000 nM, dosing schedule: sequential, osimertinib-only DTP control AUC in same experiment: 13992, DMSO control AUC in same experiment: 30002", "value": 11100}, {"measurement": "area under confluence curve", "setting": "test compound dose 1000 nM, dosing schedule: sequential, osimertinib-only DTP control AUC in same experiment: 16279, DMSO control AUC in same experiment: 29345", "value": 17500}, {"measurement": "area under confluence curve", "setting": "test compound dose 1000 nM, dosing schedule: upfront, osimertinib-only DTP control AUC in same experiment: 19769, DMSO control AUC in same experiment: 29345", "value": 18600}, {"measurement": "area under confluence curve", "setting": "test compound dose 1000 nM, dosing schedule: upfront, osimertinib-only DTP control AUC in same experiment: 22377, DMSO control AUC in same experiment: 30002", "value": 17200}]}]}
